# Screening data as filed in PubChem.
# CRFBP-R2 agonist – agonists of CRF-BP/CRF-R2 complex, primary screen, cell-based, HEK293, calcium dye fluorescence, uHTS. CRF-binding protein / CRF receptor 2 complex (human). calcium dye fluorescence (FLIPR); percent of saturating CRF peptide response. activation, % at 13.2 µM. 0.46% of 350,000 active. AID 588473, 2011;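 active = activation of at least 50%, plus an integration ratio under a set limit after plate pattern correction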;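 note: plate controls were neutral control wells without compound for no effect and CRF at EC100 for full effect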
# GRIN3A LBD mod – binders of NR3A ligand-binding domain, primary screen, biophysical, differential scanning fluorimetry, uHTS | 2.5% of 340,000 active | Glutamate receptor ionotropic, NMDA 3A (GRIN3A) ligand-binding domain | Tm shift relative to glycine control, % at 25 µM | NR3A LBD differential scanning fluorimetry, Tm shift; 0% = protein alone, 100% = glycine-bound protein;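 active = melting temperature shift of at least 10% of the positive control shift, at one fixed dose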
# ANO1 block – TMEM16A chloride channel inhibitors, primary screen, cell-based, HTS; 1.2% of 310,000 active; HEK293 TMEM16A/YFP iodide influx fluorescence, ionomycin; Anoctamin-1 (Mus musculus), Q8BHY3; normalized B-score (activity score, 25-100; higher = stronger inhibition) at 10 µM;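 active = ratio plate-corrected score three or more library SD toward inhibition, starting fluorescence score within five deviations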;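 note: score derived from kinetic fluorescence span divided by baseline fluorescence per well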
# Target sequence (Q8BHY3 whole entry, looked up): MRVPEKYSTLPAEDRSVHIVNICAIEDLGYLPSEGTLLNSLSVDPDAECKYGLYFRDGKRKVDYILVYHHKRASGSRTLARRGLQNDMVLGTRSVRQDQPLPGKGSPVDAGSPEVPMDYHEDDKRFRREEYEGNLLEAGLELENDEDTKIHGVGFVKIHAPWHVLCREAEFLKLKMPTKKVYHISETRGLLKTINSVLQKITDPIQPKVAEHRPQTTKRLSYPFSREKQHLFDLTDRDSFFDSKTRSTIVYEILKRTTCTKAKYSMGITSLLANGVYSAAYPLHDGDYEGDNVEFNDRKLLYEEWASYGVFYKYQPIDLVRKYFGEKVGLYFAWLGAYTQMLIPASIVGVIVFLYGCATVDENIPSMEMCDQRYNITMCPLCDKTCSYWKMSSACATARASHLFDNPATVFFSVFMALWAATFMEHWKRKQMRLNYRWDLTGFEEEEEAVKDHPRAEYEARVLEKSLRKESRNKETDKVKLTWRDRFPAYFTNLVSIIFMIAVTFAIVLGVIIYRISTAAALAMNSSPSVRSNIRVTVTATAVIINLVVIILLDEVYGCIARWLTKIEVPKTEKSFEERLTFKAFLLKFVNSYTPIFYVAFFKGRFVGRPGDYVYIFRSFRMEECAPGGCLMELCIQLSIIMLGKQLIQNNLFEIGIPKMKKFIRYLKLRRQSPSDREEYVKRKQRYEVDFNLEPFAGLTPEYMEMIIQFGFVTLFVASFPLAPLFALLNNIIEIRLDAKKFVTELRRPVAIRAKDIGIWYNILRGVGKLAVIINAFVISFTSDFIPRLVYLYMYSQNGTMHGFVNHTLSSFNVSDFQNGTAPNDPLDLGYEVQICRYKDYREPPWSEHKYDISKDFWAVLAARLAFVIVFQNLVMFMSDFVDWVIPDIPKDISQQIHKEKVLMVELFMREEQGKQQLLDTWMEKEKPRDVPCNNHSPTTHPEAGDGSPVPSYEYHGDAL
# MPTP inh – mitochondrial permeability transition pore inhibitors, primary screen, biochemical, isolated mouse mitochondria, absorbance | Ca2+ swelling absorbance, 30 min | 1.4% of 360,000 active | inhibition, % at 10 µM;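 active = inhibition of 50% or more, scaled per plate between neutral and stimulator controls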;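 note: 0% = DMSO wells given calcium and 100% = 1 mM EGTA wells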
# CRFR2-BP antag – antagonists of CRF-BP/CRF-R2 complex, primary screen, cell-based, HEK293, calcium dye fluorescence, uHTS; CRF-induced calcium fluorescence; inhibition, % at 11.8 µM; 0.59% of 350,000 active; AID 588475, 2011;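 active = inhibition of the ligand-induced calcium signal above about 50% at the single tested concentration, limit read from the data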
# TMEM16A act – TMEM16A chloride channel activators or potentiators, primary screen, cell-based, HTS; Anoctamin-1 (Mus musculus), Q8BHY3; HEK293 TMEM16A/YFP-H148Q/I152L, iodide quench fluorescence; hits give low values; B-score at 10 µM; 0.3% of 340,000 active; AID 623877, 2012;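 active = fluorescence-ratio B-score plate-corrected deviation score at least 3 library SD below zero, with starting fluorescence score within 5 deviations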;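 note: channel opened by trigger with iodide after compound preincubation; score built on the fluorescence ratio of max minus min over baseline; more negative score means more quench and so TMEM16A activation or potentiation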
# * marks the source's active call; other numbers are inactive results; i = inactive; . = no result given. An excerpt weighted towards active compounds, which were near 5.1% of everything screened.
SMILES,CRFBP-R2 agonist,GRIN3A LBD mod,ANO1 block,MPTP inh,CRFR2-BP antag,TMEM16A act
O=C(N/N=C/c1ccco1)Nc1ccccc1,-3,2,i,-1,17,i
CCc1ccc(NC(=O)Nc2ccsc2C(=O)OC)cc1,-1,-4,i,1,-2,i
CCOc1ccccc1N1CCN(C(=O)Cc2ccc(S(=O)(=O)N3CCOCC3)s2)CC1,0,1,i,1,101*,i
O=C(OCc1ccc([N+](=O)[O-])cc1Cl)c1cnccn1,-1,2,i,0,9,i
CCN1CCc2c(C#N)c(N3CCOCC3)nc(N3CCOCC3)c2C1,2,27*,i,-1,-13,i
Clc1ccc2nc(-c3ccncc3)cc(-c3ccccc3)c2c1,4,24*,i,-1,-57,i
CCCCCCCCN1C(=O)[C@H](CC(=O)N2CCSCC2)C[C@@]2(C(=O)OC)CC(C)(C)CC=C12,.,.,.,11,.,.
CC(/C=C1\SC(=O)N(CC(=O)Nc2ccc(O)cc2)C1=O)=C\c1ccccc1,1,10*,i,4,8,i
CCOc1ccc(-n2c(SCC(=O)Nc3ccc(Br)cc3)nc3n[nH]c(C)c3c2=N)cc1,-3,19*,i,6,15,i
CCOc1ccc2nc(N/C(N)=N/C(=S)Nc3ccc(OC)cc3)nc(C)c2c1,-1,27*,i,-2,18,i
Cc1ccc(-n2c(C)cc(/C=N/NC(=O)c3ccncc3)c2C)cc1,0,-2,i,-1,19,i
COc1ccc(CN(C)C(=O)[C@H]2O[C@@H](n3cnc4c(N)ncnc43)[C@H](O)[C@@H]2O)cc1OC,.,.,.,0,.,.
CCCN1C(=O)/C(=C/c2ccc(OCC(=O)OCC)cc2)NC1=S,1,-1,.,1,-13,i
CSc1nsc(/C=C/Nc2ccc(Cl)cc2)c1C#N,7,2,i,2,23,i
NS(=O)(=O)c1ccc(NS(=O)(=O)c2ccc(NC(=O)c3ccc(-c4ccccc4)cc3)cc2)cc1,9,23*,i,2,-18,i
CCOc1ccccc1C(=O)Nc1ccc(NC(=O)c2ccccc2)cc1,9,17*,i,0,-4,i
CC(=O)Nc1cccc(NC(=O)c2ccc3[nH]c(C)c(C)c3c2)c1,2,28*,i,-3,11,i
CCOC(=O)N1CCN(C(=O)Cc2ccccc2[N+](=O)[O-])CC1,-1,1,i,0,2,i
C=CCn1c(N)c(C(=O)Nc2cccc(C)c2)c2nc3ccccc3nc21,0,18*,i,2,-78,i
O=[N+]([O-])c1cc([N+](=O)[O-])c(N2CCOCC2)cc1NCc1ccccc1,1,-6,i,1,35,i
CC(C)N1CCC1(C)C(=O)Nc1ccc2cn[nH]c2c1 (stereo unspecified),.,.,.,0,.,.
O=C(CSc1nnnn1C1CCCCC1)Nc1ccc(F)cc1,-1,18*,i,1,5,i
CN=C(Nc1cc(Cl)ccc1Cl)SC1CC(=O)N(c2ccc(C(=O)OC)cc2)C1=O (stereo unspecified),2,14*,i,-1,-15,i
COC(=O)C1=C[C@@H](C(=O)OC)[C@@H]2C3=C(C(=O)C2(C)C)[C@H](C)n2c(=O)n(-c4ccccc4)c(=O)n2[C@@H]3C1,0,0,i,0,3,i
CCS(=O)(=O)N1Cc2cc(C(=O)N(C)C)nc(-c3cccc(-c4ccc(F)cc4)c3)c2[C@@H]1CCO,.,.,.,0,.,.
SMILES,CRFBP-R2 agonist,GRIN3A LBD mod,ANO1 block,MPTP inh,CRFR2-BP antag,TMEM16A act
O=C(NNC(=O)c1cccc2ccccc12)c1cccc(Cl)c1,-3,12*,.,0,28,i
Cc1nc2nc(N)nn2c(C)c1C/C=C/c1ccccc1,0,0,i,0,-1,-37*
CCCNC(=O)C1(C)CCCN(Cc2cccc3ccccc23)C1 (stereo unspecified),.,.,.,-2,.,.
CN(C)Cc1c(C(=O)N/N=C/c2ccc(-c3ccccc3)cc2)nnn1-c1nonc1N,1,3,i,0,-4,i
CC(C)(C)C(=O)c1sc2nc(-c3cccs3)cc(C(F)(F)F)c2c1N,83*,-1,i,3,-32,i
O=C(O)C(c1ccccc1)N1C(=O)/C(=C/c2cccs2)SC1=S (stereo unspecified),0,0,i,3,23,i
CC(C)c1cc(CNC(=O)C2CCC(=O)N(Cc3ccccc3F)C2)on1 (stereo unspecified),-1,-2,i,-1,12,i
Cc1ccc(Cn2cc(/C=N/NC(=O)Cc3nnc(NC(=O)c4ccc(C)cc4)s3)c3ccccc32)cc1,3,13*,i,-2,8,i
CC1CCc2c(sc(Nc3nc4c(F)cccc4s3)c2C(N)=O)C1 (stereo unspecified),13,12*,i,49,-45,i
CCCCC1(c2ccc(F)cc2)NC(=O)N(CC(=O)Nc2ccc(N3CCOCC3)cc2)C1=O (stereo unspecified),20,12*,.,2,-16,i
COc1cccc(C(=O)Nc2nnc(SCC(=O)Nc3ccc(NC(C)=O)cc3)s2)c1,-1,37*,i,0,-3,i
O=C(c1ccccc1)C1CCN(C(=O)c2c(F)cccc2F)CC1,6,-1,i,2,-15,i
O=C(NCc1ccncc1)C(=O)N/N=C/c1ccc(OCc2ccccc2)cc1,1,1,i,3,12,i
CC(C)n1cc(/C=C/c2cc[n+](C)cc2)c2ccccc21,58*,5,.,3,-42,i
CCOc1ccc(CCN2C(=S)N([C@@H](CC(C)C)CN3CCCC3CN3C(=S)NC[C@@H]3Cc3ccc(O)cc3)C[C@@H]2Cc2ccc(O)cc2)cc1 (stereo partly specified),-2,34*,.,1,-7,.
NS(=O)(=O)c1ccc(N2N=C(c3ccc(Br)cc3)CC2c2ccc(F)cc2)cc1 (stereo unspecified),6,39*,i,4,-13,i
CCc1ccc(-c2nc(SCC(=O)NC3CC3)n[nH]2)cc1,0,1,i,-1,-5,i
Cc1ccc(O)c(-c2cc(C(F)(F)C(F)F)nc(-c3ccccc3)n2)c1,0,0,i,3,-26,i
COc1ccc(CCN(C)C(=O)c2cccc(S(=O)(=O)N3CCN(c4ccc(F)cc4)CC3)c2)cc1OC,1,4,.,5,-3,i
